Inconclusive results are not listed. Active and inactive are the calls of the source. How the source made its calls, unless noted: active means hit-call score of the fitted dose curve at least 0.9, where 1 is the maximum; inconclusive means response in the unintended direction; inactive means score below 0.9.
Tests used:
[1] = target: Cellular tumor antigen p53 (Homo sapiens) (UniProt P04637); assay: TOX21_p53_BLA_p2_ratio: Tox21 HCT-116 p53 Agonism Beta-lactamase Assay, Ratio, Phase 2 (AID 2283592)
Summary of the method: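 Cleaved-to-uncleaved substrate ratio (460 vs 530 nm) measured in HCT116 cells with an inducible beta-lactamase reporter linked to p53 activity. Compounds incubated 16 h at 37C before 2 h room-temperature CCF4-AM loading.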

[2] = target: Cellular tumor antigen p53 (Homo sapiens) (UniProt P04637); assay: TOX21_p53_BLA_p3_ratio: Tox21 HCT-116 p53 Agonism Beta-lactamase Assay, Ratio, Phase 3 (AID 2283596)
Summary of the method: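 Cells were seeded at 4000/well, rested 5 h at 37C, then dosed with DMSO compound solutions (217-fold dilution) for 16 h. CCF4-AM substrate was loaded for 2 h at room temperature, and the 460/530 nm emission ratio was fitted for gain of signal versus DMSO.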

[3] = target: Cellular tumor antigen p53 (Homo sapiens) (UniProt P04637); assay: TOX21_p53_BLA_p4_ratio: Tox21 HCT-116 p53 Agonism Beta-lactamase Assay, Ratio, Phase 4 (AID 2283601)
Summary of the method: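 HCT-116 p53 beta-lactamase reporter cells (4000/well) preincubated 5 h, then compound (217-fold dilution of DMSO stock) for 16 h at 37C. CCF4-AM substrate added 2 h at room temperature; 460/530 nm emission ratio fitted upward versus DMSO.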

[4] = TOX21_p53_BLA_p5_viability: Viability Assessment in the Tox21 HCT-116 p53 Agonism Beta-lactamase Assay, Phase 5 (AID 2283600)
Summary of the method: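 Viability is taken from cellular ATP content, measured by luciferase luminescence in the same wells after the beta-lactamase ratio read. Cells are seeded at 4000 per well and exposed to DMSO-dissolved compounds, diluted 217-fold, for 16 h.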

[5] = system: Brachyury (BRA) Protein Expression, Deisenroth Lab, TBXT (gene 6862); assay: CCTE_Deisenroth_DEVTOX-GLR_legacy_Bra: (Legacy) CCTE's DevTox GLR-Endo Assay Evaluation of Brachyury (BRA) Protein Expression, Deisenroth Lab (AID 2284329; active means hit-call score of the fitted dose curve at least 0.9, where 1 is the maximum; inactive means score below 0.9)
Summary of the method: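 Readout: percent Bra+ cells by high-content fluorescence imaging, Bra+ meaning mean intensity 5x BMAD over pluripotent control median. RUES2-GLR cells dosed twice over 48 h differentiation; DMSO-control median subtracted before concentration-response fitting.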

[6] = CCTE_Deisenroth_DEVTOX-GLR_legacy_CellCount: (Legacy) Viability Assessment in CCTE's DevTox GLR-Endo Assay, Deisenroth Lab (AID 2284331; active means hit-call score of the fitted dose curve at least 0.9, where 1 is the maximum; inactive means score below 0.9); details: actives raise or lower the signal
Summary of the method: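 Human pluripotent RUES2-GLR cells differentiated 48 h with two 24-h-interval exposures, 10-point 1 nM–200 uM series, 0.2% DMSO. Fixed nuclei counted by high-content imaging (5 fields/well); bidirectional fit vs DMSO, n≥4.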

[7] = system: SRY-box transcription factor 17 (SOX17) Protein Expression, Deisenroth Lab, SOX17 (gene 64321); assay: CCTE_Deisenroth_DEVTOX-GLR_legacy_Sox17: (Legacy) CCTE's DevTox GLR-Endo Assay Evaluation of SRY-box transcription factor 17 (SOX17) Protein Expression, Deisenroth Lab (AID 2284341; active means hit-call score of the fitted dose curve at least 0.9, where 1 is the maximum; inactive means score below 0.9); details: actives raise or lower the signal
Summary of the method: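 RUES2-GLR human pluripotent cells differentiated toward endoderm for 48 h, dosed twice at 24 h intervals (1 nM–200 uM, 10 points). Imaging gives % SOX17+ cells (intensity >5x BMAD above pluripotent control median); bidirectional fit versus 0.2% DMSO.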

[8] = system: SRY-box transcription factor 2 (SOX2) Protein Expression, Deisenroth Lab, SOX2 (gene 6657); assay: CCTE_Deisenroth_DEVTOX-GLR_legacy_Sox2: (Legacy) CCTE's DevTox GLR-Endo Assay Evaluation of SRY-box transcription factor 2 (SOX2) Protein Expression, Deisenroth Lab (AID 2284346; active means hit-call score of the fitted dose curve at least 0.9, where 1 is the maximum; inactive means score below 0.9)
Summary of the method: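 Read-out: fraction of Sox2+ cells by high-content fluorescence imaging of fixed RUES2-GLR cells after 48 h differentiation with two 24 h-spaced exposures. Positivity cutoff 5x BMAD above endoderm control median; 0.2% DMSO median subtracted.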

[9] = system: SRY-box transcription factor 2 (SOX2) Protein Expression, Deisenroth Lab, SOX2 (gene 6657); assay: CCTE_Deisenroth_DEVTOX-GLR_Endo_SOX2: CCTE's DevTox GLR-Endo Assay Evaluation of SRY-box transcription factor 2 (SOX2) Protein Expression, Deisenroth Lab (AID 2284412)
Summary of the method: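 Endpoint is percent SOX2-positive cells (SOX2+ count/total cells) minus 0.2% DMSO control, from high-content imaging of fixed, nuclear-stained RUES2-GLR cells. Dosing twice at 24 h intervals over 48 h differentiation, 1 nM–200 uM in 10 points.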

[10] = system: SRY-box transcription factor 17 (SOX17) Protein Expression, Deisenroth Lab, SOX17 (gene 64321); assay: CCTE_Deisenroth_DEVTOX-GLR_Endo_SOX17: CCTE's DevTox GLR-Endo Assay Evaluation of SRY-box transcription factor 17 (SOX17) Protein Expression, Deisenroth Lab (AID 2284413; active means hit-call score of the fitted dose curve at least 0.9, where 1 is the maximum; inactive means score below 0.9)
Summary of the method: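 Human RUES2-GLR cells carrying an inducible fluorescent reporter are differentiated in defined media for 48 h and dosed twice, 24 h apart. After fixation and nuclear staining, imaging yields SOX17+ cell percentage relative to 0.2% DMSO-treated differentiated cells.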

[11] = system: Brachyury (BRA) Protein Expression, TBXT (gene 6862); assay: CCTE_Deisenroth_DEVTOX-GLR_Endo_BRA: CCTE's DevTox GLR-Endo Assay Evaluation of Brachyury (BRA) Protein Expression, Deisenroth Lab (AID 2284417; active means hit-call score of the fitted dose curve at least 0.9, where 1 is the maximum; inactive means score below 0.9)
Summary of the method: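 RUES2-GLR pluripotent cells differentiated 48 h with two chemical exposures 24 h apart, 10-point range 1 nM - 200 uM. Percentage of BRA+ cells per total count by high-content imaging, minus 0.2% DMSO control.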

[12] = CCTE_Deisenroth_DEVTOX-GLR_Endo_CellCount: Viability Assessment in CCTE's DevTox GLR-Endo Assay, Deisenroth Lab (AID 2284420; active means hit-call score of the fitted dose curve at least 0.9, where 1 is the maximum; inactive means score below 0.9)
Summary of the method: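 Viability in differentiating RUES2-GLR cultures is scored by fluorescent nuclear counts after 48 h and two 24-hourly chemical treatments, as percent change from the 0.2% DMSO control.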

[13] = system: SRY-box transcription factor 17 (SOX17) Protein Expression, Deisenroth Lab, SOX17 (gene 64321); assay: CCTE_Deisenroth_DEVTOX-GLR_Pluri_SOX17: CCTE's DevTox GLR-Pluri Assay Evaluation of SRY-box transcription factor 17 (SOX17) Protein Expression, Deisenroth Lab (AID 2284427)
Summary of the method: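 Seed cells 24 h; differentiate 48 h, dosing at 0 and 24 h (1 nM - 200 uM); fix, stain nuclei, image 5 fields per well; count SOX17+ cells over total cells and subtract 0.2% DMSO control.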

[14] = system: SRY-box transcription factor 2 (SOX2) Protein Expression, Deisenroth Lab, SOX2 (gene 6657); assay: CCTE_Deisenroth_DEVTOX-GLR_Pluri_SOX2: CCTE's DevTox GLR-Pluri Assay Evaluation of SRY-box transcription factor 2 (SOX2) Protein Expression, Deisenroth Lab (AID 2284428; active means hit-call score of the fitted dose curve at least 0.9, where 1 is the maximum; inactive means score below 0.9)
Summary of the method: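 SOX2 expression frequency is scored in a human pluripotent reporter line, RUES2-GLR, exposed to chemicals twice over 48 h. Imaging-based SOX2+ cell percentage is normalized as change versus 0.2% DMSO.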

[15] = CCTE_Deisenroth_DEVTOX-GLR_Pluri_CellCount: Viability Assessment in CCTE's DevTox GLR-Pluri Assay Evaluation of Total Cell Counts, Deisenroth Lab (AID 2284430; active means hit-call score of the fitted dose curve at least 0.9, where 1 is the maximum; inactive means score below 0.9)
Summary of the method: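 Cytotoxicity readout: fluorescent nuclei counts by high-content imaging, expressed as percent change relative to 0.2% DMSO. Human RUES2-GLR pluripotent line differentiated 48 h, dosed twice at 24-h intervals across 1 nM - 200 uM (10 points).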

[16] = TOX21_p53_BLA_p4_viability: Viability Assessment in the Tox21 HCT-116 p53 Agonism Beta-lactamase Assay, Phase 4 (AID 2283597);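 further: hits lower the luminescence signal meaning cytotoxicity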
Summary of the method: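 Viability is taken as cellular ATP: after 16 h compound exposure of HCT116 cells and a 2 h room-temperature CCF4-AM substrate step, CellTiter-Glo reagent is added and luminescence is measured 30 min later.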

[17] = target: Cellular tumor antigen p53 (Homo sapiens) (UniProt P04637); assay: TOX21_p53_BLA_p5_ratio: Tox21 HCT-116 p53 Agonism Beta-lactamase Assay, Ratio, Phase 5 (AID 2283599)
Summary of the method: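 HCT-116 p53-bla cells (4000/well) plated 5 h, dosed with compound (217-fold DMSO dilution) for 16 h at 37 C; CCF4-AM substrate 2 h at room temperature. Activity is the 460/530 nm emission ratio (405 nm excitation), fitted in gain-of-signal direction versus DMSO.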

Measured: outcome

Cellular tumor antigen p53 (Homo sapiens), sequence (P04637 whole entry, looked up): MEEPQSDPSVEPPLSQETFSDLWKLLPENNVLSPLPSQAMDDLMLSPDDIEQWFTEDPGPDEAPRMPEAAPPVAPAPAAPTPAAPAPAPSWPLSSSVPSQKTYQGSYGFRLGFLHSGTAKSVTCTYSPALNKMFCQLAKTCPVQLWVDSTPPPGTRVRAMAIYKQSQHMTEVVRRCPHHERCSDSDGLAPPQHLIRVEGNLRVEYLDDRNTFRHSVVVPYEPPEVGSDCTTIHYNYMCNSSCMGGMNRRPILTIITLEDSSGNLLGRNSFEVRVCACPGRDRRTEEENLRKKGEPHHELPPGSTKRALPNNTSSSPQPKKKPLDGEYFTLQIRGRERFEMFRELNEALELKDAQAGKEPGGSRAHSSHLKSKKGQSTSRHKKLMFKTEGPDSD

COc1ccc(CN(CCN(C)C)c2ncccn2)cc1
inactive: [1] | [2] | [3]

CC1(C)S[C@@H]2[C@H](NC(=O)Cc3ccccc3)C(=O)N2[C@H]1C(=O)O
not listed: [16] | [17]
inactive: all other assays above

OC(CCCN1CCCCC1)(c1ccccc1)c1ccccc1
inactive: [1] | [16]

O=c1[nH][nH]c2ccccc12
inactive: [1] | [2] | [3]

CO/N=C(\C(=O)N[C@@H]1C(=O)N2C(C(=O)O)=C(C[N+]3(C)CCCC3)CS[C@H]12)c1csc(N)n1
inactive: [1] | [2] | [3]

CC(C)=CC(C)(C)C
inactive: [1] | [16] | [17] | [4] | [3]

O=C(O)CC(=O)O
inactive: [1] | [2] | [3]

NC(Cc1ccccc1)C(=O)O (stereo unspecified)
inactive: [1] | [16]

— PubChem BioAssay (EPA / NIEHS)
